Among all 22,000 compounds or so, about 220 (1%) were called active. Many of the other results were omitted from the sample, so actives are more common in it than they were. A number with no mark means an inactive call. Cut-off read from the data, not from the text of the source: active = inhibition above about 35%; inactive = the rest.

Mitogen-activated protein kinase kinase kinase 5 (Homo sapiens), sequence (Q99683 whole entry, looked up): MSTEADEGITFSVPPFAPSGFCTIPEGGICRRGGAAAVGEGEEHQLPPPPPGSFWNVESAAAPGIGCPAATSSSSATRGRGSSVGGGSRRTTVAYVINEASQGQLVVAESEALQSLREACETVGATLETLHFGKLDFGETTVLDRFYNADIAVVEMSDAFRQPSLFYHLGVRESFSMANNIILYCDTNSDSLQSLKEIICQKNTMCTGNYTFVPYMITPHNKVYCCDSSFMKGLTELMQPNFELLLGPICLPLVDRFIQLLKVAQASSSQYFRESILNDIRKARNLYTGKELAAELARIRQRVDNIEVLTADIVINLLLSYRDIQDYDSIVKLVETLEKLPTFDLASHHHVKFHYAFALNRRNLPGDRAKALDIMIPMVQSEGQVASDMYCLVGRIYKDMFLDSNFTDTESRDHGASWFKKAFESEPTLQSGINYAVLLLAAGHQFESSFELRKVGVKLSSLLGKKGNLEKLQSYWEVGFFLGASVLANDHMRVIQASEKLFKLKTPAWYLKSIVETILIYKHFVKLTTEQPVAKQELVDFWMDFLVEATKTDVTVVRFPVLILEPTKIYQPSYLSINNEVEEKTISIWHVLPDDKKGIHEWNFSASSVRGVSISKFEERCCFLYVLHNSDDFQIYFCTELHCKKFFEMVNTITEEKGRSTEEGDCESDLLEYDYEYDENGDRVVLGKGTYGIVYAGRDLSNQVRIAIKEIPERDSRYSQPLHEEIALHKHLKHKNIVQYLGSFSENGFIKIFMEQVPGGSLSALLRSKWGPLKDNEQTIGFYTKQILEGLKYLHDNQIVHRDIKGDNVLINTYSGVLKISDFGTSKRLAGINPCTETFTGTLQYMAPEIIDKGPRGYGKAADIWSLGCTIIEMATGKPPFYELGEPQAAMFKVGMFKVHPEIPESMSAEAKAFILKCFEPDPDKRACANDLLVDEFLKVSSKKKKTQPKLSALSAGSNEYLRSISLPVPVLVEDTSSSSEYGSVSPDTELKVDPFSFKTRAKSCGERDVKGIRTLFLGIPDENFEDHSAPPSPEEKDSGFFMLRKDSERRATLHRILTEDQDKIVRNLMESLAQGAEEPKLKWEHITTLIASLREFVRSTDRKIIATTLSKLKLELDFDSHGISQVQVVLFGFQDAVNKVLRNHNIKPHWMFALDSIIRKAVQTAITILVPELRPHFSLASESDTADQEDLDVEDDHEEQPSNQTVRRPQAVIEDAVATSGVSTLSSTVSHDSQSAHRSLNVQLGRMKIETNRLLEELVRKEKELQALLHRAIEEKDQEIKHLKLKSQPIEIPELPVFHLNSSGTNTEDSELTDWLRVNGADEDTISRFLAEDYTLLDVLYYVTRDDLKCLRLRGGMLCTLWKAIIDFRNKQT

This assay addresses Mitogen-activated protein kinase kinase kinase 5 (Homo sapiens) (UniProt Q99683). Description: ASK1 kinase inhibitors, primary screen, biochemical, AlphaScreen (AID 1159602).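 Note: 0% = median of compound wells and 100% = no enzyme.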 As to conditions: AlphaScreen MKK6 phosphorylation by ASK1, luminescence; at 7.44 µM; stronger effect = higher value.
By inhibition is commonly meant the relative decrease from the control value, in per cent. For the compound `Cn1c(Nc2nc(NCCN3CCOCC3)c3ncn(-c4ccccc4)c3n2)nc2ccccc21`, the inhibition is -13.6%.

With `FC(F)(F)c1ccc(Cn2cnc3c(NCc4cccc(C(F)(F)F)c4)nc(Nc4ccc(N5CCOCC5)cc4)nc32)cc1`, the inhibition is 12.8%.

Regarding `Cc1cnc(Nc2ccc(N3CCOCC3)cc2)nc1NCc1cccc(C(F)(F)F)c1`, the inhibition is 41.4% (active).

Take `FC(F)(F)c1cccc(CNc2ncnc3nc(N4CCOCC4)[nH]c23)c1`: the inhibition was -25.3%.

As for `FC(F)(F)c1ccc(Cn2cnc3c(Nc4ccc(Oc5ccccc5)cc4)nc(N4CCOCC4)nc32)cc1`, the inhibition was 18%.

Take `O=C(Nc1ccc2[nH]ncc2c1)C1CCN(C(=O)[C@H](O)c2cccc(Cl)c2)C1` (some centres not stated): the inhibition is -11.7%.

With `CC(C)n1c(Nc2ccccc2)nc2c(NCc3cccc(C(F)(F)F)c3)ncnc21`, the inhibition was -21.3%.

Regarding `COc1cc2nc(N3CCN(c4ccccn4)CC3)nc(NCc3nc4ccccc4[nH]3)c2cc1OC`, the inhibition is -8.78%.

Regarding `c1ccc(CCNc2nccc(Nc3ccncn3)n2)cc1`, the inhibition was 1.01%.

With `Cc1cc(NCCO)nc(Nc2nccc3ccccc23)n1`, the inhibition was -10.4%.

`Cc1cc(Nc2ccc(N3CCOCC3)cc2)nc(NCc2ccc3c(c2)OCO3)n1`: the inhibition was 37.3% (active).

Turning to `c1ccc(N2CCN(c3nc(NCc4nc5ccccc5[nH]4)c4ncn(-c5ccsc5)c4n3)CC2)nc1`, the inhibition was -8.09%.

Take `COc1cc2nc(Nc3ncccn3)nc(Nc3cc(OC)c(OC)c(OC)c3)c2cc1OC`: the inhibition is 14.3%.

On to `FC(F)(F)c1cccc(CNc2nc(Nc3ccc(N4CCOCC4)cc3)nc3c2ncn3-c2ccsc2)c1`, for which the inhibition is 41.6% (active).

Consider `O=C(NCc1nc2ccccc2[nH]1)c1cc(N2CCCC2CO)nc2ccccc12` (configuration not stated), for which the inhibition was 7.25%.

With `COc1ccc(CCNc2cc(Nc3cc(OC)c(OC)c(OC)c3)nc(N)n2)cc1`, the inhibition is -1.19%.

With `NC(=O)c1ccc(-c2ncc(C(=O)NCCOc3ccccc3)s2)cc1`, the inhibition was -1.66%.

In the case of `CCN(CC)C(=O)C1CCCN(c2nc(NCc3cccc(C(F)(F)F)c3)c3cc(OC)c(OC)cc3n2)C1` (configuration not stated), the inhibition was 3.43%.

For the compound `O=C(Nc1cccc(Cl)c1N1CCC(N2CCCCC2)CC1)c1ccc(Br)o1`, the inhibition is 9.68%.

Regarding `COc1ccc(CCNc2cc(-c3ccc(OC)cc3)nc(N)n2)cc1`, the inhibition is -5.04%.

As to `Oc1ccc(CCNc2nc(Nc3ccccn3)nc3nc[nH]c23)cc1`, the inhibition is -9.99%.

Regarding `Nc1nc(Nc2ccc(-n3ccnc3)cc2)cc(NC2CCN(Cc3ccccc3)CC2)n1`, the inhibition is 18.2%.

On to `FC(F)(F)c1cccc(CNc2ncnc3nc(N4CCC(N5CCOCC5)CC4)[nH]c23)c1`, for which the inhibition was -8.59%.

Regarding `c1ccc(OCCNc2nc(N3CCC(N4CCOCC4)CC3)nc3c2ncn3-c2ccccc2)cc1`, the inhibition is 8.08%.

Regarding `Nc1cccc(-c2ccc(C(=O)NCc3nc4ccccc4[nH]3)s2)c1`, the inhibition was 7.11%.

Consider `COc1ccc(-c2nc(Nc3cc(OC)c(OC)c(OC)c3)c3ncn(C(C)C)c3n2)cc1`, for which the inhibition was 9.01%.

Take `COc1cc(NC(=O)[C@H](N)c2ccc(F)cc2)c(F)cc1-c1cn[nH]c1`: the inhibition is 8.67%.

Regarding `CC(C)c1nc2ccc(-c3cn[nH]c3)cc2c(=O)[nH]1`, the inhibition is 12.2%.

As to `COc1ccc(-c2cc(C(=O)Nc3ccc(N4CCOCC4)cc3)ccn2)cc1`, the inhibition was 11.5%.

Turning to `COc1ccc(CCNc2nc(-c3ccccc3)nc3c2ncn3CCN2CCCC2=O)cc1`, the inhibition was -23.4%.

On to `CC(=O)Nc1ccc(Nc2nc(N3CCc4ccccc4C3)nc3c2ncn3C(C)C)cc1`, for which the inhibition was 14%.

With `Cc1nn(C)c(C)c1-c1nc(NCCc2ccc(O)cc2)c2ncn(CCN3CCCC3=O)c2n1`, the inhibition is -10.9%.

In the case of `O=C(NCCN1CCOCC1)c1cccc(-n2ncc3cc(Nc4ccccc4F)ccc32)n1`, the inhibition is -7.35%.

As to `CN(C)c1cccc(Nc2nc3ccc(C(=O)Nc4ccc(N5CCOCC5)cc4)cc3s2)c1`, the inhibition was 29%.

Regarding `FC(F)(F)c1cccc(CNc2ncnc3nc(Nc4ccncn4)[nH]c23)c1`, the inhibition was 14.3%.

Regarding `CCCNc1nc(-c2ccc(C(=O)N3CCN(C)CC3)cc2)nc2c1ncn2C(C)C`, the inhibition was -4.93%.

Regarding `Cc1cc(NCc2cccnc2)nc(-c2ccc(C(N)=O)cc2)n1`, the inhibition is 1.31%.

Take `CC(=O)c1cccc(-c2nc3ccc(C(=O)NC4CCN(Cc5ccccc5)CC4)cc3s2)c1`: the inhibition is -0.28%.

As for `CC(C)(C)OC(=O)N1CCC(CC(=O)Nc2ccnn2-c2cccc(C(=O)Nc3ccc(N4CCOCC4)cc3)c2)CC1`, the inhibition is 7.81%.

For `c1ccc(-c2ncn[nH]2)c(Nc2ccnc(Nc3ccc(N4CCOCC4)cc3)c2)c1`, the inhibition is 37% (active).

Consider `CCCNc1nc(N2CCCC(C(=O)N(CC)CC)C2)nc2c1ncn2Cc1ccc(C(F)(F)F)cc1` (configuration not stated), for which the inhibition was 15.8%.

In the case of `O=C(NCCO)c1ccc2nc(NCCN3CCOCC3)sc2c1`, the inhibition was -9.95%.

Regarding `O=C(NC1CCN(Cc2ccccc2)CC1)c1cc(N2CCCC2CO)nc2ccccc12` (configuration not stated), the inhibition was -11.9%.

Regarding `COc1ccc(CCNc2cc(C)nc(NCc3ccc4c(c3)OCO4)n2)cc1`, the inhibition was 15.4%.

For `O=C(c1cccnc1)N1CCCC(Nc2ccc3[nH]ncc3c2)C1` (configuration not stated), the inhibition was -32%.

As to `CN(C)CCCNC(=O)c1ccc2c(c1)CC(c1nc3ccc(-c4ccnc(N)n4)cc3[nH]1)CO2` (configuration not stated), the inhibition was 12.4%.

With `Cc1cccc(CC(=O)Nc2cnn(-c3cccc(C(=O)Nc4ccc(N5CCOCC5)cc4)c3)c2)c1`, the inhibition is 16.2%.

On to `Cc1cc(NC2CC2)nc(NCCCN2CCCC2=O)n1`, for which the inhibition was 7.09%.

As to `c1ccc(CN2CCC(Nc3nc(NCc4ccc5c(c4)OCO5)nc4c3ncn4C3CCCCC3)CC2)cc1`, the inhibition was 24.9%.

For `O=C1CCCN1CCCNc1nc(N2CCN(Cc3ccc4c(c3)OCO4)CC2)nc2c1ncn2-c1ccccc1`, the inhibition is 14.4%.

Turning to `COc1cc2nc(NCc3ccc4c(c3)OCO4)nc(Nc3ccc(NC(C)=O)cc3)c2cc1OC`, the inhibition is 18.8%.

Regarding `CCN(CC)CCNC(=O)c1ccc(Nc2cc(Nc3ccccc3C(=O)NC)c(C(F)(F)F)cn2)c(C)c1`, the inhibition is -5.11%.

The record behind these values is PubChem BioAssay AID1159602 (The Scripps Research Institute Molecular Screening Center, 2016).
